# Laboratory results: the supplement of paper PMC6089552
# Screen size: about 3,200 compounds; about 300 (9.4%) showed activity. The sample as a whole holds a higher share of actives than the screen did. Unmarked numbers belong to inactive results.
# System: A673/TR/shEF
# Test: cell viability (LOESS-normalised, relative to median of negative controls) (log2 ratio); higher = more viable cells (less compound effect), active = hit call of the paper (over 3 MAD below the median)
# Details: treatment time: 72 h
# Outline: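 Viability of A673/TR/shEF Ewing sarcoma cells was determined by CellTiter-Glo luminescence. The cells, at 1,500 per well in 384-well plates, were grown with or without doxycycline from 24 h before compound addition to switch on EWS-FLI1 shRNA knockdown, then exposed for three days to library compounds at two or more concentrations or to DMSO controls. Signals were LOESS-corrected plate by plate, normalised to the negative-control median and log2-transformed.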
# [1] = 0.25 µM, library screen: screen1, EWS-FLI1 expression: high (no doxycycline)
# [2] = 0.25 µM, library screen: screen1, EWS-FLI1 expression: low (doxycycline-induced shRNA knockdown)
# [3] = 0.25 µM, library screen: screen2, EWS-FLI1 expression: high (no doxycycline)
# [4] = 0.25 µM, library screen: screen2, EWS-FLI1 expression: low (doxycycline-induced shRNA knockdown)
# [5] = 2.5 µM, library screen: screen1, EWS-FLI1 expression: high (no doxycycline)
# [6] = 2.5 µM, library screen: screen1, EWS-FLI1 expression: low (doxycycline-induced shRNA knockdown)
# [7] = 2.5 µM, library screen: screen2, EWS-FLI1 expression: high (no doxycycline)
# [8] = 2.5 µM, library screen: screen2, EWS-FLI1 expression: low (doxycycline-induced shRNA knockdown)
smiles,measurement,setting,value
CC1=C(O)C(=O)C=C2C1=CC=C1[C@@]2(C)CC[C@@]2(C)[C@@H]3C[C@](C)(C(=O)O)CC[C@]3(C)CC[C@]12C,cell viability (log2),"0.025 µM, library screen: screen2, EWS-FLI1 expression: high (no doxycycline)",0.14
same,cell viability (log2),"0.025 µM, library screen: screen2, EWS-FLI1 expression: low (doxycycline-induced shRNA knockdown)",0.0632
same,cell viability (log2),[1],0.0936
same,cell viability (log2),[2],0.0786
same,cell viability (log2),[3],0.154
same,cell viability (log2),[4],0.0872
same,cell viability (log2),[5],-1.03 (active)
same,cell viability (log2),[6],0.0632
same,cell viability (log2),[7],-4.23 (active)
same,cell viability (log2),[8],-0.301 (active)
same,cell viability (log2),"25 µM, library screen: screen2, EWS-FLI1 expression: high (no doxycycline)",-4.23 (active)
same,cell viability (log2),"25 µM, library screen: screen2, EWS-FLI1 expression: low (doxycycline-induced shRNA knockdown)",-3.9 (active)
COC(=O)[C@]1(C)CC[C@]2(C)CC[C@]3(C)C4=CC=C5C(=CC(=O)C(O)=C5C)[C@]4(C)CC[C@@]3(C)[C@@H]2C1,cell viability (log2),[1],-0.0347
same,cell viability (log2),[2],0.133
same,cell viability (log2),[5],-2.91 (active)
same,cell viability (log2),[6],-3.05 (active)
NCC(CC(=O)O)c1ccc(Cl)cc1 (stereo not given),cell viability (log2),[1],0.0966
same,cell viability (log2),[2],0.12
same,cell viability (log2),[3],0.221
same,cell viability (log2),[4],0.138
same,cell viability (log2),[5],0.123
same,cell viability (log2),[6],0.15
same,cell viability (log2),[7],0.124
same,cell viability (log2),[8],0.0836
CCC(N)C(O)c1ccc(O)c(O)c1 (stereo not given),cell viability (log2),[1],0.161
same,cell viability (log2),[2],0.0223
same,cell viability (log2),[5],0.0883
same,cell viability (log2),[6],0.0282
C[C@]12CC[C@H](O)CC1=CC[C@@H]1[C@@H]2CC[C@]2(C)C(=O)CC[C@@H]12,cell viability (log2),"0.103 µM, library screen: screen3, EWS-FLI1 expression: high (no doxycycline)",-0.0409
same,cell viability (log2),"0.103 µM, library screen: screen3, EWS-FLI1 expression: low (doxycycline-induced shRNA knockdown)",0.0562
same,cell viability (log2),[1],0.164
same,cell viability (log2),[2],0.131
same,cell viability (log2),[3],0.133
same,cell viability (log2),[4],0.0866
same,cell viability (log2),"0.308 µM, library screen: screen3, EWS-FLI1 expression: high (no doxycycline)",0.0564
same,cell viability (log2),"0.308 µM, library screen: screen3, EWS-FLI1 expression: low (doxycycline-induced shRNA knockdown)",0.076
same,cell viability (log2),"0.926 µM, library screen: screen3, EWS-FLI1 expression: high (no doxycycline)",-0.013
same,cell viability (log2),"0.926 µM, library screen: screen3, EWS-FLI1 expression: low (doxycycline-induced shRNA knockdown)",0.0349
same,cell viability (log2),[5],0.137
same,cell viability (log2),[6],0.104
same,cell viability (log2),[7],0.173
same,cell viability (log2),[8],0.152
same,cell viability (log2),"2.8 µM, library screen: screen3, EWS-FLI1 expression: high (no doxycycline)",0.0481
same,cell viability (log2),"2.8 µM, library screen: screen3, EWS-FLI1 expression: low (doxycycline-induced shRNA knockdown)",0.0405
same,cell viability (log2),"8.3 µM, library screen: screen3, EWS-FLI1 expression: high (no doxycycline)",0.0125
same,cell viability (log2),"8.3 µM, library screen: screen3, EWS-FLI1 expression: low (doxycycline-induced shRNA knockdown)",0.0569
same,cell viability (log2),"25 µM, library screen: screen3, EWS-FLI1 expression: high (no doxycycline)",-0.0287
same,cell viability (log2),"25 µM, library screen: screen3, EWS-FLI1 expression: low (doxycycline-induced shRNA knockdown)",-0.0258
CCC(C)C(=O)O[C@@H]1C[C@@]2(C)[C@H](c3ccoc3)OC(=O)CC23OC2(C)OC14C1(C)[C@@H](CC(=O)OC)C5(C)CC1(O)C(O)([C@@H](OC(C)=O)C43O2)[C@H]5OC(=O)C1(C)OC1C (stereo not given in full),cell viability (log2),[1],0.0892
same,cell viability (log2),[2],0.0664
same,cell viability (log2),[5],0.0941
same,cell viability (log2),[6],0.178
O=C(O)COc1cc(Cl)c(Cl)cc1Cl,cell viability (log2),[1],0.0712
same,cell viability (log2),[2],0.0603
same,cell viability (log2),[5],0.0828
same,cell viability (log2),[6],0.0118
c1ccc2c3c([nH]c2c1)CNCC3,cell viability (log2),[1],0.101
same,cell viability (log2),[2],0.0693
same,cell viability (log2),[5],0.2
same,cell viability (log2),[6],0.0982
FC(F)(F)c1cccc(N2CCNCC2)c1,cell viability (log2),[1],0.112
same,cell viability (log2),[2],0.0689
same,cell viability (log2),[5],0.176
same,cell viability (log2),[6],0.0985
CN1C2CCC1CC(OC(c1ccccc1)c1ccc(Cl)cc1)C2 (stereo not given),cell viability (log2),[3],0.142
same,cell viability (log2),[4],0.124
same,cell viability (log2),[7],0.232
same,cell viability (log2),[8],0.111
CC(C)CC(NC(=O)C(Cc1ccccc1)NC(=O)CNC(=O)CNC(=O)C(N)Cc1ccc(O)cc1)C(=O)O (stereo not given),cell viability (log2),[1],0.0697
same,cell viability (log2),[2],0.0904
same,cell viability (log2),[5],0.0902
same,cell viability (log2),[6],0.179
c1ccc2c(c1)[nH]c1cnccc12,cell viability (log2),[1],0.0149
same,cell viability (log2),[2],-0.0111
same,cell viability (log2),[5],0.101
same,cell viability (log2),[6],0.0791
Cc1nccc2c1[nH]c1ccccc12,cell viability (log2),[1],0.0742
same,cell viability (log2),[2],0.0176
same,cell viability (log2),[3],0.227
same,cell viability (log2),[4],0.0311
same,cell viability (log2),[5],0.126
same,cell viability (log2),[6],0.136
same,cell viability (log2),[7],0.107
same,cell viability (log2),[8],0.0839
Cc1c2ccncc2c(C)c2c1[nH]c1ccccc12,cell viability (log2),[3],0.0843
same,cell viability (log2),[4],0.00884
same,cell viability (log2),[7],-0.136 (active)
same,cell viability (log2),[8],-0.00745
Cc1ccccc1O,cell viability (log2),[1],0.162
same,cell viability (log2),[2],0.0964
same,cell viability (log2),[5],0.189
same,cell viability (log2),[6],0.175
COC(C)(C)CCCC(C)C/C=C/C(C)=C/C(=O)OC(C)C (stereo not given),cell viability (log2),[1],-0.00169
same,cell viability (log2),[2],0.0238
same,cell viability (log2),[5],0.116
same,cell viability (log2),[6],0.0204
COc1ccccc1N1CCNCC1,cell viability (log2),[1],0.0547
same,cell viability (log2),[2],0.0205
same,cell viability (log2),[3],0.228
same,cell viability (log2),[4],0.0463
same,cell viability (log2),[5],0.105
same,cell viability (log2),[6],0.112
same,cell viability (log2),[7],0.201
same,cell viability (log2),[8],0.0929
c1ccc2nc(N3CCNCC3)ccc2c1,cell viability (log2),[1],0.0719
same,cell viability (log2),[2],0.0592
same,cell viability (log2),[3],0.196
same,cell viability (log2),[4],0.0365
same,cell viability (log2),[5],0.0383
same,cell viability (log2),[6],0.12
same,cell viability (log2),[7],0.14
same,cell viability (log2),[8],0.00635
c1ccc2c(N3CCNCC3)cccc2c1,cell viability (log2),[3],0.144
same,cell viability (log2),[4],-0.113
same,cell viability (log2),[7],-0.803 (active)
same,cell viability (log2),[8],-0.746 (active)
C[C@]12Cc3cn4c(nc3C=C1CCC1C2CC[C@@]2(C)[C@H]1CC[C@@]2(O)C#N)nc1ccccc14 (stereo not given in full),cell viability (log2),[3],0.119
same,cell viability (log2),[4],0.112
same,cell viability (log2),[7],0.295
same,cell viability (log2),[8],0.0843
